# Values of other authors in PubChem BioAssay AID977611.
# Among all 3,900 compounds or so, about 3,900 (100%) were called active. No cut-off is given here; in the data, nearly all actives have Kd up to about 4200 µM. The set was probably picked from earlier hits. The list shows a part of the results. *1 amine or outer side, *2 acyl side, *3 side chain or, on linkers, in order; H or OH if unused. Where a SMILES comes first, the peptide text is derived from it. Non-standard residues stand in square brackets, D forms with d. Square brackets hold non-standard residues; d marks the D form. Residues, ends and D or L forms follow the SMILES beside them. Peptide text beside a SMILES is read from it. [ ]: non-standard residue; d: D form. Thr(P(OH)3+) = C[C@@H](O[P+](O)(O)O)[C@H](N)C(=O)O; X1 = O=C([C@H](Cc1ccc(OS(O)(O)O)cc1)N[*:1])[*:2]; Orn(CH(NH2)2) = NC(N)NCCC[C@H](N)C(=O)O
# Assay: PubChem AID 977611
# Conditions: PDB protein-ligand complexes, literature Kd
molecule,measurement,setting,value
NC1NC(=O)c2ncn([C@@H]3O[C@H](CO[P+](O)(O)O[P+](O)(O)N[P+](O)(O)O)[C@@H](O)[C@H]3O)c2N1 (stereo partly specified),Kd,"protein: Atlastin-1, PDB entry 4idn",5.77 µM (active)
same,Kd,"protein: GTPASE IMAP FAMILY MEMBER 7, PDB entry 3zjc",9 µM (active)
same,Kd,"protein: Methylmalonyl-CoA mutase accessory protein, PDB entry 4jyb",0.11 µM (active)
O=C(O)CCc1c[nH]c2ccccc12,Kd,"protein: Protease (Q7K, L33I, L63I, C67A, C95A mutation), PDB entry 4ejl",7.2 µM (active)
O=C(O)c1c[nH]c2ccccc12,Kd,"protein: INTEGRASE, PDB entry 4ahu",5400 µM (active)
H-VGMHSKGTQTA-OH,Kd,"protein: DYNEIN LIGHT CHAIN 1, CYTOPLASMIC, PDB entry 3zke",0.16 µM (active)
CSCC[C@H](NC(=O)CNC(=O)[C@@H](N)C(C)C)C(=O)N[C@@H](Cc1cnc[nH]1)C(=O)N[C@@H](CO[P+](O)(O)O)C(=O)N[C@@H](CCCCN)C(=O)NCC(=O)N[C@H](C(=O)N[C@@H](CCC(N)=O)C(=O)N[C@H](C(=O)O)[C@@H](C)O)[C@@H](C)O,Kd,"protein: DYNEIN LIGHT CHAIN 1, CYTOPLASMIC, PDB entry 3zkf",0.96 µM (active)
NCc1csc(-c2cccs2)n1,Kd,"protein: CATIONIC TRYPSIN, PDB entry 4aba",153 µM (active)
Cc1noc(C)c1-c1cc(NS(=O)(=O)c2ccccc2)cc(C(=O)O)c1,Kd,"protein: ATPase family AAA domain-containing protein 2 ATAD2A bromodomain, PDB entry 4tu4",175 µM (active)
O=C(O)c1cccc2ccoc12,Kd,"protein: INTEGRASE, PDB entry 4ahs",6400 µM (active)
O=C(O)Cc1cc(O)ccc1O,Kd,"protein: HOMOGENTISATE 1,2-DIOXYGENASE, PDB entry 4aq6",15.8 µM (active)
CC(C)C[C@H](NC(=O)[C@@H](N)CO)C(=O)N[C@@H](CCC(=O)O)C(=O)N[C@H](C(=O)N[C@H](C(=O)N[C@@H](CCC(=O)O)C(=O)N[C@@H](C)C(=O)N[C@@H](CC(=O)O)C(=O)N[C@@H](C)C(=O)N[C@H](C(=O)N[C@@H](Cc1ccccc1)C(=O)N[C@H](C(=O)N[C@@H](CCC(N)=O)C(=O)O)C(C)C)[C@@H](C)O)[C@@H](C)O[P+](O)(O)O)C(C)C (H-SLEV[Thr(P(OH)3+)]EADATFVQ-OH),Kd,"protein: FHA1 Domain of Rad53, PDB entry 1k3q",0.3 µM (active)
CC(C)C[C@H](NC(=O)[C@H](CC(C)C)NC(=O)CNC(=O)[C@@H](NC(=O)[C@H](CC(=O)O)NC(=O)[C@H](CC(=O)O)NC(=O)[C@H](Cc1ccc(OS(O)(O)O)cc1)NC(=O)[C@H](Cc1ccc(OS(O)(O)O)cc1)NC(=O)[C@H](CO)NC(=O)[C@@H](NC(=O)[C@@H](NC(=O)CNC(=O)[C@H](Cc1ccccc1)NC(=O)[C@@H](NC(=O)[C@H](CCC(=O)O)NC(=O)[C@@H](N)C(C)C)[C@@H](C)O)[C@@H](C)O)[C@@H](C)O)C(C)C)C(=O)O (H-VETFGTTS[X1][X1]DDVGLL-OH),Kd,"protein: CC chemokine (CCL11/ eotaxin-1), PDB entry 2mpm",1.3 µM (active)
H-AFFAQLQLDAETGEFL-OH,Kd,"protein: Kelch-like ECH-associated protein 1, PDB entry 2flu",0.02 µM (active)
CC(C)C[C@H](NC(=O)[C@H](Cc1ccccc1)NC(=O)[C@H](CCC(=O)O)NC(=O)[C@H](C)NC(=O)[C@@H](NC(=O)[C@H](CC(C)C)NC(=O)[C@H](CCC(=O)O)NC(=O)[C@H](CC(=O)O)NC(=O)[C@H](CCC(=O)O)NC(=O)[C@H](CO)NC(=O)[C@H](C)N)C(C)C)C(=O)N[C@@H](CCC(N)=O)C(=O)N[C@@H](CC(=O)O)C(=O)N[C@@H](CCC(N)=O)C(=O)N[C@@H](CC(N)=O)C(=O)O (H-ASEDELVAEFLQDQN-OH),Kd,"protein: PEROXISOMAL MEMBRANE PROTEIN PEX14, PDB entry 4bxu",0.1 µM (active)
CC(C)C[C@H](NC(=O)[C@H](CCC(=O)O)NC(=O)[C@H](CCC(N)=O)NC(=O)[C@@H](NC(=O)[C@H](CO)NC(=O)[C@@H](N)C(C)C)[C@@H](C)O[P+](O)(O)O)C(=O)N[C@@H](Cc1ccc(O)cc1)C(=O)N[C@@H](CO)C(=O)O (H-VS[Thr(P(OH)3+)]QELYS-OH),Kd,"protein: mammalian MDC1 FHA domain, PDB entry 3va4",40 µM (active)
H-DDFGGFEAAET-OH,Kd,"protein: ADP-ribosylation factor binding protein GGA1, PDB entry 1om9",70 µM (active)
CC(C)C[C@@H](NC(=O)[C@H]1CCCN1C(=O)[C@@H](Cc1c[nH]c2ccccc12)NC(=O)[C@@H](Cc1c[nH]c2ccccc12)NC(=O)[C@H](N)CC(=O)O)C(=O)N[C@H](C)C(=O)N[C@H](Cc1ccccc1)C(=O)N[C@H](CCC(=O)O)C(=O)N[C@H](C)C(=O)N[C@H](CC(C)C)C(=O)N[C@H](CC(C)C)C(=O)N[C@H](CCCNC(N)N)C(=O)O,Kd,"protein: human MDM2 (Synthetic construct, 25-109), PDB entry 3iwy",0.053 µM (active)
C[C@H](NC(=O)[C@@H](N)CO)C(=O)N[C@@H](CCCNC(N)N)C(=O)N[C@@H](Cc1c[nH]c2ccccc12)C(=O)N[C@@H](CCCNC(N)N)C(=O)N[C@@H](Cc1ccccc1)C(=O)N1CCC[C@H]1C(=O)N[C@@H](C)C(=O)N[C@@H](CCCNC(N)N)C(=O)N1CCC[C@H]1C(=O)NCC(=O)N[C@H](C(=O)O)[C@@H](C)O,Kd,"protein: Menin (A541T mutation), PDB entry 4gq6",0.053 µM (active)
H-EPQAPWME-OH,Kd,"protein: antibody Fab, PDB entry 3uyr",0.127 µM (active)
H-EWGPWV-NH2,Kd,"protein: AP-1 COMPLEX SUBUNIT GAMMA-LIKE 2, PDB entry 2ymt",0.01 µM (active)
CC(C)C[C@H](NC(=O)[C@H](Cc1c[nH]c2ccccc12)NC(=O)[C@H](CC(=O)O)NC(=O)[C@H](CCC(N)=O)NC(=O)[C@H](CC(N)=O)NC(=O)[C@H](CCCNC(N)N)NC(=O)[C@@H]1CCCN1C(=O)CNC(=O)[C@@H](N)CCC(=O)O)C(=O)O (H-EGP[Orn(CH(NH2)2)]NQDWL-OH),Kd,"protein: H-2 class I histocompatibility antigen (Y159F mutation), PDB entry 4iho",8 µM (active)
H-SAVLQKKITDYFHPKK-OH,Kd,"protein: human proliferating cell nuclear antigen(PCNA), PDB entry 1vyj",0.1 µM (active)
CC[C@H](C)[C@H](NC(=O)[C@H](CC(=O)O)NC(=O)[C@H](Cc1ccc(O)cc1)NC(=O)[C@H](C)NC(=O)[C@H](C)NC(=O)CN)C(=O)N[C@@H](CO[P+](O)(O)O)C(=O)N[C@@H](CCC(N)=O)C(=O)N[C@H](C(=O)N[C@@H](Cc1ccccc1)C(=O)N1CCC[C@H]1C(=O)N[C@@H](Cc1ccccc1)C(=O)N[C@@H](C)C(=O)N[C@@H](C)C(=O)O)C(C)C,Kd,"protein: Breast cancer type 1 susceptibility protein, PDB entry 1t2v",0.4 µM (active)
H-SVPIQCTDKTDKQEALFK-OH,Kd,"protein: human tumor necrosis factor receptor(TRAF3), PDB entry 1l0a",23.9 µM (active)
CSCC[C@H](NC(=O)[C@H](CCCCN)NC(=O)[C@@H](N)CCCCN)C(=O)N[C@H](C(=O)N[C@@H](Cc1ccccc1)C(=O)N[C@@H](CCC(N)=O)C(=O)N[C@H](C(=O)N1CCC[C@H]1C(=O)N[C@H](C(=O)N[C@@H](CC(=O)O)C(=O)N1CCC[C@H]1C(=O)N[C@@H](CC(C)C)C(=O)N[C@@H](CCC(=O)O)C(=O)O)[C@@H](C)O)[C@@H](C)O[P+](O)(O)O)[C@@H](C)O (H-KKMTFQ[Thr(P(OH)3+)]PTDPLE-OH),Kd,"protein: FHA1 Domain of Rad53, PDB entry 1k3n",10.2 µM (active)
